# Source: PubChem BioAssay AID1159580 (chemical genetic matrix, 2015)
# Where “and” joins values, the source holds several entries; their conditions need not be identical. Equal entries are not always repeated. About 2,000 (36%) of roughly 5,500 compounds were called active. Inconclusive results (about 18%) are left out. This is one part of the list. Unmarked numbers belong to inactive results. Cut-off read from the data, not from the text of the source: active = normalized growth mostly below about 0.91 (no sharp cut-off); inconclusive = no clear call, values can overlap the other calls; inactive = mostly above about 0.92.
# Assay: chemical genetic growth profiling, strain panel (AID 1159580);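 note: tested at 20 µM; growth read once vehicle control cultures reached saturation at 30 °C; 1 = growth at the plate median or of vehicle wells; lower values mean less growth of the strain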
# Conditions: S. cerevisiae deletion strains, growth OD
smiles,measurement,setting,value
CN1C[C@H](C(=O)N[C@]2(C)O[C@@]3(O)[C@@H]4CCCN4C(=O)[C@H](Cc4ccccc4)N3C2=O)C[C@@H]2c3cccc4[nH]cc(c34)C[C@H]21,normalized growth,"locus YAL013W, strain DEP1, stronger effect = lower value",0.96
same,normalized growth,"locus YAL021C, strain ccr4, stronger effect = lower value",0.95
same,normalized growth,"locus YAL026C, strain drs2, stronger effect = lower value",1.01
same,normalized growth,"locus YAL030W, strain snc1, stronger effect = lower value",0.984
same,normalized growth,"locus YBL061C, strain skt5, stronger effect = lower value",0.996
same,normalized growth,"locus YBR009C, strain hhf1, stronger effect = lower value",1.07
same,normalized growth,"locus YBR021W, strain FUR4, stronger effect = lower value",0.929
same,normalized growth,"locus YBR023C, strain chs3, stronger effect = lower value",1
same,normalized growth,"locus YBR171W, strain sec66, stronger effect = lower value",0.973
same,normalized growth,"locus YBR229C, strain ROT2, stronger effect = lower value",0.983
same,normalized growth,"locus YBR231C, strain swc5, stronger effect = lower value",0.987
same,normalized growth,"locus YBR279W, strain paf1, stronger effect = lower value",0.997
same,normalized growth,"locus YCL011C, strain gbp2, stronger effect = lower value",0.966
same,normalized growth,"locus YCL016C, strain dcc1, stronger effect = lower value",0.998
same,normalized growth,"locus YCL029C, strain bik1, stronger effect = lower value",0.973
same,normalized growth,"locus YCL061C, strain MRC1, stronger effect = lower value",0.998
same,normalized growth,"locus YCL069W, strain vba3, stronger effect = lower value",0.992
same,normalized growth,"locus YCR088W, strain abp1, stronger effect = lower value",0.994
same,normalized growth,"locus YDL005C, strain med2, stronger effect = lower value",0.997
same,normalized growth,"locus YDL035C, strain GPR1, stronger effect = lower value",1.01
same,normalized growth,"locus YDL040C, strain nat1, stronger effect = lower value",1
same,normalized growth,"locus YDL074C, strain BRE1, stronger effect = lower value",0.896
same,normalized growth,"locus YDL101C, strain DUN1, stronger effect = lower value",0.957
same,normalized growth,"locus YDL134C, strain PPH21, stronger effect = lower value",0.992
same,normalized growth,"locus YDL185W, strain tfp1, stronger effect = lower value",0.998
same,normalized growth,"locus YDL192W, strain arf1, stronger effect = lower value",0.988
same,normalized growth,"locus YDR001C, strain nth1, stronger effect = lower value",0.981
same,normalized growth,"locus YDR069C, strain doa4, stronger effect = lower value",0.987
same,normalized growth,"locus YDR101C, strain arx1, stronger effect = lower value",0.996
same,normalized growth,"locus YDR137W, strain rgp1, stronger effect = lower value",1.02
same,normalized growth,"locus YDR150W, strain NUM1, stronger effect = lower value",1
same,normalized growth,"locus YDR159W, strain sac3, stronger effect = lower value",1
same,normalized growth,"locus YDR162C, strain NBP2, stronger effect = lower value",0.987
same,normalized growth,"locus YDR195W, strain ref2",0.99
same,normalized growth,"locus YDR297W, strain sur2, stronger effect = lower value",0.981
same,normalized growth,"locus YDR318W, strain mcm21, stronger effect = lower value",0.97
same,normalized growth,"locus YDR334W, strain swr1, stronger effect = lower value",0.944
same,normalized growth,"locus YDR335W, strain msn5, stronger effect = lower value",0.992
same,normalized growth,"locus YDR388W, stronger effect = lower value",0.981
same,normalized growth,"locus YDR392W, strain spt3, stronger effect = lower value",0.871
same,normalized growth,"locus YDR502C, strain sam2, stronger effect = lower value",0.968
same,normalized growth,"locus YEL003W, strain gim4, stronger effect = lower value",0.99
same,normalized growth,"locus YEL037C, strain rad23, stronger effect = lower value",0.987
same,normalized growth,"locus YEL061C, strain CIN8 (second series), stronger effect = lower value",0.994
same,normalized growth,"locus YEL061C, strain CIN8, stronger effect = lower value",0.996
same,normalized growth,"locus YER015W, strain faa2, stronger effect = lower value",0.971
same,normalized growth,"locus YER016W, strain bim1, stronger effect = lower value",0.988
same,normalized growth,"locus YER110C, stronger effect = lower value",0.977
same,normalized growth,"locus YER111C, strain swi4, stronger effect = lower value",1.01
same,normalized growth,"locus YER155C, strain BEM2 (second series), stronger effect = lower value",0.964
same,normalized growth,"locus YER155C, strain BEM2, stronger effect = lower value",0.979
same,normalized growth,"locus YER167W, strain BCK2, stronger effect = lower value",0.981
same,normalized growth,"locus YFR010W, strain ubp6, stronger effect = lower value",0.997
same,normalized growth,"locus YGL078C, strain dbp3, stronger effect = lower value",0.982
same,normalized growth,"locus YGL086W, strain mad1, stronger effect = lower value",0.985
same,normalized growth,"locus YGL167C, strain pmr1, stronger effect = lower value",1
same,normalized growth,"locus YGL173C, strain kem1, stronger effect = lower value",0.993
same,normalized growth,"locus YGL227W, strain vid30, stronger effect = lower value",0.996
same,normalized growth,"locus YGL240W, strain doc1, stronger effect = lower value",0.938
same,normalized growth,"locus YGL248W, strain PDE1, stronger effect = lower value",0.945
same,normalized growth,"locus YGL253W, strain hxk2, stronger effect = lower value",0.98
same,normalized growth,"locus YGR078C, strain PAC10, stronger effect = lower value",0.947
same,normalized growth,"locus YGR135W, strain pre9, stronger effect = lower value",0.912
same,normalized growth,"locus YGR252W, strain gcn5, stronger effect = lower value",0.741 (active)
same,normalized growth,"locus YHR013C, strain ard1, stronger effect = lower value",0.971
same,normalized growth,"locus YHR027C, strain rpn1, stronger effect = lower value",0.967
same,normalized growth,"locus YHR030C, strain SLT2, stronger effect = lower value",0.994 and 1.01
same,normalized growth,"locus YHR079C, strain IRE1 (second series), stronger effect = lower value",0.977
same,normalized growth,"locus YHR079C, strain IRE1, stronger effect = lower value",1.01
same,normalized growth,"locus YHR094C, strain hxt1, stronger effect = lower value",0.98
same,normalized growth,"locus YHR129C, strain ARP1, stronger effect = lower value",0.983
same,normalized growth,"locus YHR142W, strain chs7, stronger effect = lower value",1
same,normalized growth,"locus YHR200W, strain rpn10, stronger effect = lower value",0.981
same,normalized growth,"locus YIL066C, strain RNR3, stronger effect = lower value",0.984
same,normalized growth,"locus YIL073C, strain SPO22, stronger effect = lower value",0.98
same,normalized growth,"locus YIL125W, strain kgd1, stronger effect = lower value",0.987
same,normalized growth,"locus YIR030C, strain dcg1, stronger effect = lower value",0.975
same,normalized growth,"locus YJL092W, strain hpr5, stronger effect = lower value",0.985
same,normalized growth,"locus YJL095W, strain BCK1 (second series), stronger effect = lower value",0.98
same,normalized growth,"locus YJL095W, strain BCK1, stronger effect = lower value",0.926 and 1.03
same,normalized growth,"locus YJL115W, strain asf1, stronger effect = lower value",0.983
same,normalized growth,"locus YJL129C, strain trk1, stronger effect = lower value",0.973
same,normalized growth,"locus YJL134W, strain LCB3, stronger effect = lower value",0.984
same,normalized growth,"locus YJL154C, strain vps35, stronger effect = lower value",0.982
same,normalized growth,"locus YJL164C, strain tpk1, stronger effect = lower value",1.02
same,normalized growth,"locus YJL166W, strain qcr8, stronger effect = lower value",0.94
same,normalized growth,"locus YJL168C, strain set2, stronger effect = lower value",0.98
same,normalized growth,"locus YJL187C, strain SWE1 (second series), stronger effect = lower value",0.941
same,normalized growth,"locus YJL187C, strain SWE1, stronger effect = lower value",0.986
same,normalized growth,"locus YJR043C, strain POL32, stronger effect = lower value",0.991
same,normalized growth,"locus YJR066W, strain TOR1, stronger effect = lower value",0.94
